Reference: PubChem BioAssay AID1159580 (chemical genetic matrix, 2015)
About 2,000 (36%) of roughly 5,500 compounds were called active. Roughly 18% stayed inconclusive and do not appear here. Rule as the data show it: active = normalized growth mostly below about 0.91 (no sharp cut-off); inconclusive = no clear call, values can overlap the other calls; inactive = mostly above about 0.92. This is one part of the list.

Experiment: chemical genetic growth profiling, strain panel (AID 1159580);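 also: tested at 20 µM; growth read once vehicle control cultures reached saturation at 30 °C; 1 = growth at the plate median or of vehicle wells; lower values mean less growth of the strain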
Conditions: growth OD

Measured: normalized growth

COc1cccc2c1cc([N+](=O)[O-])c1c(C(=O)O)cc3c(c12)OCO3
inactive: S. cerevisiae deletion strains, locus YJR066W, strain TOR1, active compounds read low 0.912 | S. cerevisiae deletion strains, locus YJR075W, strain HOC1, active compounds read low 1.04 | S. cerevisiae deletion strains, locus YKL009W, strain mrt4, active compounds read low 0.967 | S. cerevisiae deletion strains, locus YKL068W, active compounds read low 1.01 | S. cerevisiae deletion strains, locus YKL085W, strain MDH1 (second series), active compounds read low 0.999 | S. cerevisiae deletion strains, locus YKL085W, strain MDH1, active compounds read low 0.999 | S. cerevisiae deletion strains, locus YKL160W, strain elf1, active compounds read low 1.01 | S. cerevisiae deletion strains, locus YKL190W, strain CNB1, active compounds read low 1.02 | S. cerevisiae deletion strains, locus YKR001C, strain vps1, active compounds read low 1.03 | S. cerevisiae deletion strains, locus YKR026C, strain gcn3, active compounds read low 1.02 | S. cerevisiae deletion strains, locus YKR091W, strain srl3, active compounds read low 1.02 | S. cerevisiae deletion strains, locus YLL001W, strain dnm1, active compounds read low 1.01 | S. cerevisiae deletion strains, locus YLL026W, active compounds read low 1.01 | S. cerevisiae deletion strains, locus YLL041C, strain sdh2, active compounds read low 1.01 | S. cerevisiae deletion strains, locus YLR027C, strain aat2, active compounds read low 1.02 | S. cerevisiae deletion strains, locus YLR039C, strain RIC1, active compounds read low 1.06 | S. cerevisiae deletion strains, locus YLR058C, strain SHM2, active compounds read low 1.01 | S. cerevisiae deletion strains, locus YLR102C, strain apc9, active compounds read low 1.02 | S. cerevisiae deletion strains, locus YLR113W, strain HOG1, active compounds read low 0.971 | S. cerevisiae deletion strains, locus YLR221C, strain rsa3, active compounds read low 1.02 | S. cerevisiae deletion strains, locus YLR258W, strain gsy2, active compounds read low 1.03 | S. cerevisiae deletion strains, locus YLR262C, strain YPT6 (second series), active compounds read low 1 | S. cerevisiae deletion strains, locus YLR262C, strain YPT6, active compounds read low 1.07 | S. cerevisiae deletion strains, locus YLR268W, strain sec22, active compounds read low 1.06 | S. cerevisiae deletion strains, locus YLR320W, strain mms22, active compounds read low 1.02 | S. cerevisiae deletion strains, locus YLR330W, strain CHS5, active compounds read low 1.02 | S. cerevisiae deletion strains, locus YLR342W, strain FKS1 (second series), active compounds read low 0.989 | S. cerevisiae deletion strains, locus YLR342W, strain FKS1, active compounds read low 1.04 | S. cerevisiae deletion strains, locus YLR357W, strain rsc2, active compounds read low 1.01 | S. cerevisiae deletion strains, locus YLR370C, strain arc18, active compounds read low 1.03 | S. cerevisiae deletion strains, locus YLR371W, strain rom2, active compounds read low 1.03 | S. cerevisiae deletion strains, locus YLR384C, strain iki3, active compounds read low 1 | S. cerevisiae deletion strains, locus YLR418C, strain cdc73, active compounds read low 1.01 | S. cerevisiae deletion strains, locus YML016C, strain PPZ1, active compounds read low 1.01 | S. cerevisiae deletion strains, locus YML032C, strain rad52, active compounds read low 0.99 | S. cerevisiae deletion strains, locus YML120C, strain ndi1, active compounds read low 1.02 | S. cerevisiae deletion strains, locus YML124C, strain tub3, active compounds read low 1.01 | S. cerevisiae deletion strains, locus YMR058W, strain fet3, active compounds read low 1.02 | S. cerevisiae deletion strains, locus YMR078C, strain ctf18, active compounds read low 1.02 | S. cerevisiae deletion strains, locus YMR125W, strain sto1, active compounds read low 1.03 | S. cerevisiae deletion strains, locus YMR129W, active compounds read low 1.02 | S. cerevisiae deletion strains, locus YMR205C, strain PFK2, active compounds read low 1.05 | S. cerevisiae deletion strains, locus YMR223W, strain ubp8, active compounds read low 1.01 | S. cerevisiae deletion strains, locus YMR231W, strain pep5, active compounds read low 1.03 | S. cerevisiae deletion strains, locus YMR307W, strain GAS1, active compounds read low 0.988 | S. cerevisiae deletion strains, locus YNL067W, strain RPL9B, active compounds read low 1.04 | S. cerevisiae deletion strains, locus YNL071W, strain lat1, active compounds read low 1.02 | S. cerevisiae deletion strains, locus YNL183C, strain NPR1, active compounds read low 0.917 | S. cerevisiae deletion strains, locus YNL209W, strain ssb2, active compounds read low 1.02 | S. cerevisiae deletion strains, locus YNL233W, strain BNI4, active compounds read low 1.03 | S. cerevisiae deletion strains, locus YNL248C, strain rpa49, active compounds read low 1.01 | S. cerevisiae deletion strains, locus YNL250W, strain rad50, active compounds read low 1.01 | S. cerevisiae deletion strains, locus YNL271C, strain bni1, active compounds read low 1.01 | S. cerevisiae deletion strains, locus YNL298W, strain CLA4, active compounds read low 0.97 | S. cerevisiae deletion strains, locus YNL307C, strain MCK1, active compounds read low 1.03 | S. cerevisiae deletion strains, locus YNL322C, strain KRE1 (second series), active compounds read low 1.01 | S. cerevisiae deletion strains, locus YNL322C, strain KRE1, active compounds read low 1 | S. cerevisiae deletion strains, locus YNR049C, strain mso1, active compounds read low 1.02 | S. cerevisiae deletion strains, locus YNR052C, strain pop2, active compounds read low 1 | S. cerevisiae deletion strains, locus YOL006C, strain TOP1, active compounds read low 1.09 | S. cerevisiae deletion strains, locus YOL012C, strain htz1 1.07 | S. cerevisiae deletion strains, locus YOL147C, strain pex11, active compounds read low 1.01 | S. cerevisiae deletion strains, locus YOR001W, strain rrp6, active compounds read low 1.01 | S. cerevisiae deletion strains, locus YOR061W, strain CKA2, active compounds read low 1.02 | S. cerevisiae deletion strains, locus YOR069W, strain VPS5, active compounds read low 1.01 | S. cerevisiae deletion strains, locus YOR070C, strain gyp1, active compounds read low 1.01 | S. cerevisiae deletion strains, locus YOR080W, strain dia2, active compounds read low 1.02 | S. cerevisiae deletion strains, locus YOR083W, strain WHI5, active compounds read low 1 | S. cerevisiae deletion strains, locus YOR106W, strain vam3, active compounds read low 1.01 | S. cerevisiae deletion strains, locus YOR136W, strain idh2, active compounds read low 1.02 | S. cerevisiae deletion strains, locus YOR144C, strain elg1, active compounds read low 1.01 | S. cerevisiae deletion strains, locus YOR184W, strain ser1, active compounds read low 1 | S. cerevisiae deletion strains, locus YOR231W, strain MKK1, active compounds read low 0.928 | S. cerevisiae deletion strains, locus YOR265W, strain rbl2, active compounds read low 1.01 | S. cerevisiae deletion strains, locus YOR270C, strain vph1, active compounds read low 1.04 | S. cerevisiae deletion strains, locus YOR290C, strain snf2, active compounds read low 0.995 | S. cerevisiae deletion strains, locus YOR316C, strain cot1, active compounds read low 1.02 | S. cerevisiae deletion strains, locus YPL051W, strain arl3, active compounds read low 1.01 | S. cerevisiae deletion strains, locus YPL055C, strain LGE1, active compounds read low 1.04 | S. cerevisiae deletion strains, locus YPL078C, strain atp4, active compounds read low 1.01 | S. cerevisiae deletion strains, locus YPL106C, strain sse1, active compounds read low 1.03 | S. cerevisiae deletion strains, locus YPL240C, strain hsp82, active compounds read low 1.01 | S. cerevisiae deletion strains, locus YPL241C, strain CIN2, active compounds read low 1.01 | S. cerevisiae deletion strains, locus YPL256C, strain CLN2, active compounds read low 0.926 | S. cerevisiae deletion strains, locus YPR119W, strain clb2, active compounds read low 1.02 | S. cerevisiae deletion strains, locus YPR141C, strain kar3, active compounds read low 1.02 | S. cerevisiae deletion strains, locus YPR163C, strain tif3, active compounds read low 1.02 | S. cerevisiae deletion strains, locus YPR167C, strain met16, active compounds read low 1.02 | S. cerevisiae deletion strains, strain wtn01, active compounds read low 1.05 | S. cerevisiae strains, strain wild type, active compounds read low 1.02
